{
  "source": "ChEMBL document CHEMBL3988442",
  "about": "“University of Dundee, Small-Polar-MMV Screening Library” (2021)",
  "note": "Among all 53,000 compounds or so, about 900 (1.7%) showed an effect of 50% or more. Only a selection was taken, and strong results are over-represented in it overall.",
  "data": [
    {"tested_on": "Mycobacterium tuberculosis", "test": "Cornell - Phenotypic assay to identify agents that inhibit growth of Mycobacterium tuberculosis", "assay_type": "functional", "set-up": "scale not given: direction of the effect not stated beside the values", "settings": "10 mM as filed; unlikely as a test dose", "units": {"Percent Effect": "%"}, "values": [
      {"smiles": "Cc1cc(-c2ccc(=O)n(CCNC(=O)C3CCC3)n2)c(C)o1", "Percent Effect": -20.09},
      {"smiles": "CCCc1nc(N2CCCCC2)c2c(n1)c(C)nn2CC", "Percent Effect": -11.73},
      {"smiles": "COC(=O)c1ccc(N2CCC(N(C)c3ccccc3)CC2)nn1", "Percent Effect": 11.3},
      {"smiles": "Cc1nc(NCCc2ccccc2)cc(C(=O)N2CCCCC2)n1", "Percent Effect": -12.22},
      {"smiles": "O=C(CCCOCc1ccccc1)N1CCCC(c2ncc[nH]2)C1", "note": "(stereo not given)", "Percent Effect": 18.83},
      {"smiles": "Oc1nc(N2CCCC2)nc2c1CCN(Cc1ccsc1)CC2", "Percent Effect": 2.378},
      {"smiles": "Oc1ccc(Cl)cc1CNCc1ccccc1Cl", "Percent Effect": 26.21},
      {"smiles": "CC1CCC(NS(=O)(=O)CC(=O)NC2(C(N)=O)CCCC2)CC1", "note": "(stereo not given)", "Percent Effect": -11.11},
      {"smiles": "CN1CCN(c2nc(-c3cnn(C)c3)cs2)CC1", "Percent Effect": 19.22},
      {"smiles": "CC(=O)N1CCC2(CCN(S(=O)(=O)c3ccccc3)CC2)C1", "Percent Effect": -13.67},
      {"smiles": "Cc1ccc(C(=O)Nc2nc(C)no2)cc1", "Percent Effect": 27.63},
      {"smiles": "Cc1nc(C)c(C(=O)N2CCCC2c2nnc3n2CCCCC3)s1", "note": "(stereo not given)", "Percent Effect": 13.16},
      {"smiles": "COc1ccccc1N1CCC(CNCc2ccc(C#N)cc2)C1", "note": "(stereo not given)", "Percent Effect": 28.32},
      {"smiles": "NC1(CN2CCCCC2)CCCCC1", "Percent Effect": -23.07},
      {"smiles": "O=C(NC1CCC1)C1=NOC2(CCN(Cc3ccccc3)C2)C1", "note": "(stereo not given)", "Percent Effect": -9.005},
      {"smiles": "CN(C)CC1(O)CCN(C(=O)Cc2ccc3c(c2)CCC3)C1", "note": "(stereo not given)", "Percent Effect": 59.81},
      {"smiles": "CC(C)C(Sc1nnnn1C1CC1)C(=O)NCc1ccccc1", "note": "(stereo not given)", "Percent Effect": -5.783},
      {"smiles": "CC(C)Nc1cc(-c2c[nH]nc2C2CCN(C(=O)C3CCC3)C2)ccn1", "note": "(stereo not given)", "Percent Effect": 58.28},
      {"smiles": "Cc1cccc(NC2CCN(C(=O)Nc3ccncc3)CC2)n1", "Percent Effect": -35.06},
      {"smiles": "CCS(=O)(=O)NCC(=O)NC(c1cc(C)sc1C)C(C)C", "note": "(stereo not given)", "Percent Effect": 24.3},
      {"smiles": "CCNC(c1ccc(CC)cc1)c1cccnc1", "note": "(stereo not given)", "Percent Effect": -41.16},
      {"smiles": "CC1Cn2c(nc3c2c(=O)[nH]c(=O)n3C)O1", "note": "(stereo not given)", "Percent Effect": -12.37},
      {"smiles": "Cc1c(CN(C)c2cc(C3CCCNC3)ncn2)[nH]c2ccccc12", "note": "(stereo not given)", "Percent Effect": 61.5},
      {"smiles": "COC(=O)[C@@H](NC(=O)c1coc(COc2cccc(F)c2)n1)C(C)C", "Percent Effect": 30.38},
      {"smiles": "CN1CCCC(c2nccnc2-c2cccc(C(F)(F)F)c2)C1", "note": "(stereo not given)", "Percent Effect": 32.41},
      {"smiles": "COc1ccc(N2CCC(NC(=O)c3sccc3C)CC2)cc1", "Percent Effect": -7.923},
      {"smiles": "Clc1ccc(Cc2nc(CNCCn3cccn3)cs2)cc1", "Percent Effect": 60.1},
      {"smiles": "CNC(=O)CNC(=O)c1ccc(-c2scnc2C)nc1", "Percent Effect": 51.37},
      {"smiles": "c1ccc(Cn2cccn2)c(CNCC2CNc3ccnn3C2)c1", "note": "(stereo not given)", "Percent Effect": -42.61},
      {"smiles": "Cc1cc(NCCS(C)(=O)=O)nc2cc3c(cc12)CCC3", "Percent Effect": 21.34},
      {"smiles": "Cc1cc2c(=O)n(CCOCCO)cnc2s1", "Percent Effect": 14.22},
      {"smiles": "COCC(=O)N(Cc1ccc2cc[nH]c2c1)C1CC1", "Percent Effect": 57.03},
      {"smiles": "COc1cccc(C2CC(=O)Nc3nc(N)sc32)c1OC", "note": "(stereo not given)", "Percent Effect": 76.98},
      {"smiles": "COc1cccc(S(=O)(=O)N2CCOC(C)(C(N)=O)C2)c1", "note": "(stereo not given)", "Percent Effect": 8.35},
      {"smiles": "Cc1ccccc1CC1(CO)CCCN(c2ncncc2C(C)C)C1", "note": "(stereo not given)", "Percent Effect": 81.01},
      {"smiles": "CC(=O)c1c(C)nn(CC(=O)Nc2ccc(Br)cc2)c1C", "Percent Effect": 109.5},
      {"smiles": "Cc1nc(NCC2CCOCC2)cc(C2CCN2S(C)(=O)=O)n1", "note": "(stereo not given)", "Percent Effect": 10.58},
      {"smiles": "Cc1noc(C)c1NC(=O)CCn1cc(Br)ccc1=O", "Percent Effect": 22.38},
      {"smiles": "Cc1noc(C)c1CCC(=O)Nc1ccn(C)n1", "Percent Effect": -3.564},
      {"smiles": "CC(C)NC(=O)[C@H](C)NC(=O)N1CCN(c2ccc(Cl)cc2)CC1", "Percent Effect": -2.997},
      {"smiles": "O=C(O)C(F)(F)F.O=C(O)C(F)(F)F.c1coc(CN2C[C@@H]3CCCO[C@@H]3[C@H](N3CCCC3)C2)c1", "Percent Effect": -1.356},
      {"smiles": "Cc1cccc(NC(=O)c2csc(NCC(C)C)n2)n1", "Percent Effect": 22.32},
      {"smiles": "CCN1C(=O)CC[C@@H]2N(C(=O)CCn3nccc3C)CCCC[C@@]21C", "Percent Effect": 10.33},
      {"smiles": "O[C@@H]1CN(c2nc3ccccc3s2)CC[C@H]1c1ccc2c(c1)OCO2", "Percent Effect": 18.1},
      {"smiles": "Cc1cc2[nH]c(O)nc2cc1NCc1ccccc1", "Percent Effect": 38.01},
      {"smiles": "CC(C)CN1Cc2nc(N)ncc2C1=O", "Percent Effect": 0.3963},
      {"smiles": "O=C(Cc1ccon1)Nc1cncc(Br)c1O", "Percent Effect": 58.04},
      {"smiles": "CC(=O)c1ccn(CC(=O)Nc2nn(CC3CC3)c3ccccc23)n1", "Percent Effect": 23.92},
      {"smiles": "O=C(O)[C@@H]1CN(C(=O)CCCc2ccc(F)cc2)C[C@H]1C1CC1", "Percent Effect": -11.2},
      {"smiles": "c1cnc2[nH]c(C3CCCC3)c(CN3CCOCC3)c2c1", "Percent Effect": 24.1},
      {"smiles": "Cc1nc(-c2ccc(CO)cc2)cc(C2CCNCC2)n1.Cl", "Percent Effect": 12.1},
      {"smiles": "CN(C)c1nccnc1C1CCN(c2cnccn2)CC1", "Percent Effect": 17.38},
      {"smiles": "COc1ccc(-n2cc(CCO)cn2)cc1C(N)=O", "Percent Effect": -5.342},
      {"smiles": "Cc1cc(-c2ccc(=O)n(CCNC(=O)C3CCCCC3)n2)c(C)o1", "Percent Effect": 6.455},
      {"smiles": "O=C(CNc1cc(-n2cnnn2)ccc1F)Nc1cc(F)ccc1F", "Percent Effect": 3.475},
      {"smiles": "N#Cc1cn[nH]c1NCc1cc(I)cc(I)c1O", "Percent Effect": 104.4},
      {"smiles": "CC(C)(C)Oc1ccc(NCC(=O)NCc2ccco2)cc1", "Percent Effect": 108},
      {"smiles": "Cn1ncc2c1NC(=O)CC2c1ccc(Cl)cc1Cl", "note": "(stereo not given)", "Percent Effect": 59.83},
      {"smiles": "CC(=O)N1CCCC(c2ccnc(N(C)C)n2)C1", "note": "(stereo not given)", "Percent Effect": -19.51},
      {"smiles": "Cc1cc(CN2CCN(Cc3ccc(C#N)cc3F)CC2)no1", "Percent Effect": -3.509},
      {"smiles": "Cc1noc(NC(=O)c2ccc(F)cc2)n1", "Percent Effect": 2.649},
      {"smiles": "COc1ccccc1C(O)CNCc1c(C(C)C)nn(C)c1N(C)C", "note": "(stereo not given)", "Percent Effect": 50.62},
      {"smiles": "Cc1ccc(Oc2cc(CN)ccn2)cc1C.Cl", "Percent Effect": -26.7},
      {"smiles": "N#Cc1ccc(C(=O)N2CCC3(CC2)CC3)cc1", "Percent Effect": -6.813},
      {"smiles": "COC(=O)c1cc(OCC2CCC2)cc(C(=O)N[C@H]2CCCC[C@@H]2O)c1", "Percent Effect": 13.96},
      {"smiles": "O=C(Nc1ccccc1OCc1ccccn1)NC1CCOCC1", "Percent Effect": 30.18},
      {"smiles": "CCCC(C#N)NC(=O)c1cc(Br)c2c(c1)OCCO2", "note": "(stereo not given)", "Percent Effect": 14.39},
      {"smiles": "Cc1cc(C)nc(Nc2nccnc2C2CCCN(C(C)C)C2)n1", "note": "(stereo not given)", "Percent Effect": 29.5},
      {"smiles": "CC(C)Cc1noc(-c2ccc(NCc3noc(C(C)C)n3)nc2)n1", "Percent Effect": 44.87},
      {"smiles": "CN(Cc1nc(C(F)(F)F)cs1)C(=O)CCc1ccccn1", "Percent Effect": 3.481}
    ]}
  ]
}
